# Laboratory results published in PubChem BioAssay.
# Results filed as inconclusive are left out. Activity calls are given as the source filed them. Unless noted, the rule behind the calls is not given here.
# Key:
# [1] = liver-stage malaria parasite load reduction – cell-based, known kinase inhibitor set, luminescence, hepatoma host viability (AID 624392); conditions: Plasmodium liver stage in hepatoma cells, luciferase luminescence, concentration not given here; liver cell % of control: measured here: host liver cell viability; parasite % of control: stronger effect = lower value;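 note: infected cells incubated roughly two days before readout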
# [2] = altered dexamethasone sensitivity, NF-kB reporter, cell-based, luciferase, IL-1B stimulus (AID 624486); conditions: IL-1B + dexamethasone, luminescence; percent of negative control (+Dex): actives lie on both sides, concentration not given here; z-score: measured here: IL-1B alone, no Dex;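 for percent of negative control (+Dex): 100% = mean signal of vehicle control wells on the plate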
# [3] = C. elegans survival during P. aeruginosa infection – whole organism (AID 651566);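 note: tested at 14 µM; sign flipped so higher z means a lower ratio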; conditions: C. elegans killed by P. aeruginosa, survival ratio
# [4] = pro-inflammatory signaling induction in mouse macrophages – cell-based, murine, luminescence (AID 652131); conditions: murine macrophage pro-inflammatory reporter, stronger effect = higher value
# [5] = molecular target: Cellular tumor antigen p53 (Homo sapiens) (UniProt P04637); experiment: GFP-p53 level modulators in HPV16+ cells – imaging, known kinase inhibitor set, EGFP/DsRed ratio (AID 1053116); conditions: GFP-p53 stability, stronger effect = higher value; EGFP object count: measured here: GFP-p53 positive objects count;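 note: cells exposed to compounds for 24 h at 37 °C before reading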
# [6] = inducers of IRF3 signaling, differentiated THP-1 – cell-based, PMA-stimulated THP-1, luminescence (AID 1053176); conditions: PMA-differentiated THP-1, IRF3 reporter luminescence; stronger effect = higher value
# [7] = MELAS cybrid and Rieske KO viability enhancers – cell-based, MELAS cybrids, Rieske KO mouse fibroblasts, CellTiter-Glo, primary screen (AID 1508586;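 active = mean z-score across replicates of 1.96 or higher in either the MELAS or the Rieske mutant cell line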;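 note: z relative to plate mean and SD of compound and empty wells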); conditions: low glucose
# [8] = P. berghei load reduction in hepatocytes – cell-based, HepG2, luciferase luminescence, HepG2 viability, primary screen (AID 624349; in the data active = parasite load remaining mostly below about 12%, no sharp cut-off; inactive = mostly above about 10%;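 note: 100% = mean of DMSO negative control wells on the same plate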); conditions: P. berghei liver stage in HepG2, luciferase luminescence, concentration not given here; parasite load remaining: stronger effect = lower value; viability: measured here: HepG2 viability without parasites
# [9] = viability loss in pontine glioma line – cell-based, SU-DIPG-XVII, MIPE5.0, CellTiter-Glo, qHTS, dose response (AID 1347060; cut-off not given, nearly all actives have AC50 up to about 26 µM;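 note: cells exposed to compound for 48 hours before viability readout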); conditions: CellTiter-Glo ATP luminescence
# [10] = viability loss in pontine glioma line – cell-based, SU-DIPG-XXV, MIPE5.0, CellTiter-Glo, qHTS, dose response (AID 1347065; cut-off not given, nearly all actives have AC50 up to about 26 µM;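 note: cells exposed to compound for 48 hours before ATP readout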); conditions: CellTiter-Glo ATP luminescence
# [11] = growth inhibition of DIPG cells – cell-based, MIPE5.0 library, qHTS (AID 1347068; cut-off not given, nearly all actives have IC50 up to about 30 µM;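 note: cells exposed to compound for 48 hours before viability readout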); conditions: SU-DIPG-XXV viability
# [12] = viability loss with induced miR-34 in A549 – imaging, A549 dox-inducible miR-34, nuclei and caspase counts, primary screen (AID 1347080;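 active = compounds whose cell count with miR-34 switched on is under 0.7 times the count with it off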); conditions: A549 miR-34 inducible, Hoechst nuclei count, 48 h
# [13] = galactose survival enhancers in mitochondrial complex I cybrids – cell-based, galactose medium, ATP luminescence, primary screen (AID 1645843;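 active = z-score of at least 1.8 in each of two replicates, scored against plate mean and spread of sample wells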;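 note: positive z means more ATP and so rescue of galactose-driven cybrid death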); conditions: complex I mutant cybrid cells, 72 h, stronger effect = higher value
# [14] = MELAS cybrid survival, CellTiter-Glo 48 h, stronger effect = higher value
# [15] = Rieske KO mouse fibroblast survival, CellTiter-Glo 72 h
# [16] = stronger effect = lower value, cell number ratio, induced over uninduced
# [17] = measured here: relative caspase fold change +Dox/-Dox
# [18] = measured here: total cells with miR-34 induction, stronger effect = lower value
# [19] = measured here: total cells without miR-34 induction
# Sequence of Cellular tumor antigen p53 (Homo sapiens) (P04637 whole entry, looked up): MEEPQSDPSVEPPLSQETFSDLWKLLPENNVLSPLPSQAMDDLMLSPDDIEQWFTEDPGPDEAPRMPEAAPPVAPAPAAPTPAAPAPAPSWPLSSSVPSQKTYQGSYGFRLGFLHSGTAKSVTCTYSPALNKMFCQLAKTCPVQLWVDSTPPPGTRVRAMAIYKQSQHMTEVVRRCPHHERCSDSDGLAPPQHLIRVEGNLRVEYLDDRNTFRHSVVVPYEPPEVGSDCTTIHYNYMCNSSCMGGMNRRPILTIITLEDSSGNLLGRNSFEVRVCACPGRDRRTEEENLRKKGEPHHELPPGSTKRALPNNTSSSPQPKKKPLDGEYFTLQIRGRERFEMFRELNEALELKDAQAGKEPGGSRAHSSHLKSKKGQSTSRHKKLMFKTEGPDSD
smiles,measurement,setting,value
COC(=O)Nc1nc2ccc(Oc3ccc(NC(=O)Nc4cccc(Cl)c4)cc3)cc2[nH]1,liver cell % of control,[1],81.3%
same,parasite % of control,[1],298% (inactive)
same,percent of negative control (+Dex),[2],122% (inactive)
same,z-score,[2],1.3
same,z-score,[3],1.51 (inactive)
same,z-score,[4],0.651 (inactive)
same,EGFP object count,[5],79.5
same,EGFP/DsRed ratio,[5],1.2 (inactive)
same,fraction signal,[6],-0.0045 (inactive)
same,z-score,[7]; [14],-0.179 (inactive)
same,z-score,[7]; [15],-0.521
O=C1NC(=O)C(c2c[nH]c3ccccc23)=C1c1c[nH]c2ccccc12,parasite load remaining,[8],50.4% (inactive)
same,viability,[8],162%
same,liver cell % of control,[1],97.5%
same,parasite % of control,[1],26.7% (inactive)
same,percent of negative control (+Dex),[2],98% (inactive)
same,z-score,[2],-0.485
same,EGFP object count,[5],22.5
same,EGFP/DsRed ratio,[5],0.273 (inactive)
same,fraction signal,[6],-0.0025 (inactive)
same,AC50,[9],11.8 µM (active)
same,AC50,[10],18.6 µM (active)
same,IC50,[11],18.6 µM (active)
same,fold change,[12]; [16],1.26 (inactive)
same,fold change,[12]; [17],0.968
same,cell count,[12]; [18],5130
same,cell count,[12]; [19],4070
Fc1ccc(-c2nc3n(c2-c2ccncc2)CCS3)cc1,parasite load remaining,[8],45.5% (inactive)
same,viability,[8],65.6%
same,liver cell % of control,[1],122%
same,parasite % of control,[1],126% (inactive)
same,percent of negative control (+Dex),[2],112% (inactive)
same,z-score,[2],2.42
same,z-score,[3],0.075 (inactive)
same,z-score,[4],2.76 (inactive)
same,EGFP object count,[5],4
same,EGFP/DsRed ratio,[5],0.154 (inactive)
same,fraction signal,[6],-0.0105 (inactive)
same,fold change,[12]; [16],0.866 (inactive)
same,fold change,[12]; [17],1.21
same,cell count,[12]; [18],4970
same,cell count,[12]; [19],5730
same,z-score,[7]; [14],1.07 (inactive)
same,z-score,[7]; [15],0.11
same,z-score,[13],-0.365 (inactive)
COc1ccc(C2=C(N3CCc4ccccc43)C(=O)NC2=O)cc1,liver cell % of control,[1],80.9%
same,parasite % of control,[1],77.5% (inactive)
same,percent of negative control (+Dex),[2],84% (inactive)
same,z-score,[2],-0.36
same,z-score,[3],0.12 (inactive)
same,z-score,[4],-0.139 (inactive)
same,EGFP object count,[5],7.5
same,EGFP/DsRed ratio,[5],0.229 (inactive)
same,fraction signal,[6],-0.0035 (inactive)
same,z-score,[7]; [14],-0.15 (inactive)
same,z-score,[7]; [15],-0.362
Cc1nnc(-c2ccc(C)c(-c3ccc(C(=O)Nc4cccc(C#N)c4)cc3)c2)o1,liver cell % of control,[1],117%
same,parasite % of control,[1],154% (inactive)
same,percent of negative control (+Dex),[2],100% (inactive)
same,z-score,[2],0.575
same,z-score,[3],-0.18 (inactive)
same,z-score,[4],-0.619 (inactive)
same,EGFP object count,[5],1.5
same,EGFP/DsRed ratio,[5],0.0236 (inactive)
same,fraction signal,[6],-0.004 (inactive)
same,z-score,[7]; [14],-0.755 (inactive)
same,z-score,[7]; [15],-0.283
Cc1nc(-c2ccccc2)n2nc(NCCCN3CCOCC3)ncc12,liver cell % of control,[1],97.3%
same,parasite % of control,[1],149% (inactive)
same,percent of negative control (+Dex),[2],102% (inactive)
same,z-score,[2],1.35
same,z-score,[3],-0.095 (inactive)
same,z-score,[4],-1.16 (inactive)
same,EGFP object count,[5],4.5
same,EGFP/DsRed ratio,[5],0.201 (inactive)
same,fraction signal,[6],-0.0105 (inactive)
same,z-score,[7]; [14],-0.231 (inactive)
same,z-score,[7]; [15],-0.21
